Bioassay records (PubChem BioAssay)
Most compounds without a hit are left out; they make up all but 3.3% or so of the library.
697 NFkB inh: lowers PMA/ionomycin-induced NF-kB signal in 697 B cells | 697 B-cell NF-kB luciferase reporter, 16 h | inhibition, % at 4 µM | actives 0.33% (n = 330,000) | AID 435022; in the data active means inhibition above about 35%
Gli-Sufu antag: antagonists of Gli-Sufu signaling; Sufu-KO-LIGHT fibroblasts, Gli luciferase reporter luminescence; actives 0.74% (n = 340,000); inhibition, % at 5 µM; AID 588413;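 active means inhibition above about 55%, limit read from the data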;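 further: 0% = DMSO-treated cells and 100% = wells with medium but no cells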
esBAF inh: inhibitors of esBAF chromatin remodeling in mouse ES cells; Bmi1-luciferase knock-in reporter, 24 h; 100% = twice the neutral-well signal; reporter increase, % at 12.5 µM; actives 2% (n = 350,000); AID 602393; in the data active means activation above about 40%; inconclusive means no clear call, values can overlap the other calls;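 further: 0% = median of the plate's neutral control wells and 100% = double that signal; a rise in the Bmi1 reporter signal indicates esBAF inhibition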
Jurkat NFkB inh: inhibitors of the PMA/ionomycin-induced NF-kB reporter in Jurkat cells; PMA/ionomycin-induced NF-kB luciferase reporter, luminescence; inhibition, % at 4 µM; actives 0.53% (n = 330,000); AID 435003; in the data active means inhibition above about 50%
SMARCA2 activ: SMARCA2 function activation, primary screen. MG213 cells, MMTV-luciferase reporter, dexamethasone, overnight. activation, % at 9.1 µM. actives 1% (n = 370,000). AID 652017; in the data active means activation above about 7.8%;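 further: 0% = vehicle wells and 100% = reference activator wells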
Starred values were filed as active, the others as inactive; ? = inconclusive; · = no result shown.

SMILES | 697 NFkB inh | Gli-Sufu antag | esBAF inh | Jurkat NFkB inh | SMARCA2 activ
C/C(=N\NC(=O)c1ccco1)c1ccc(-c2ccccc2)cc1 | -60 | -84 | 59* | -80 | 2
CC(=Cc1ccccc1)C=C1SC(=S)N(CCCC(=O)Nc2ccc(C(=O)O)c(O)c2)C1=O | · | · | -1 | · | -2
O=C(CNC(=O)OCc1ccccc1)NC1CCCCCC1 | 5 | -7 | 5 | 6 | -1
CCCN(C)C[C@@H]1Oc2cc(C#Cc3cccnc3)ccc2S(=O)(=O)N([C@H](C)CO)C[C@@H]1C | · | · | 8 | · | ·
CNC(=O)c1ccsc1NC(=O)c1ccc2c(c1)CCCC2 | -57 | -57 | 56* | -65 | 5
Nc1ccc2oc3ccccc3c2c1 | -51 | -27 | · | -32 | 2
CNC(C)C#Cc1ccc2c(=O)c3cc(C)c(C)cc3oc2c1 (stereo not drawn) | -191 | -159 | 69* | -58 | 4
Fc1ccc(C2=Nn3c(Cc4ccccc4)nnc3SC2)cc1 | 20 | -1 | -2 | 5 | -1
C[C@H](CO)N1C[C@H](C)[C@@H](CN(C)Cc2ccc(Oc3ccccc3)cc2)Oc2ccc(NC(=O)C3CCCCC3)cc2C1=O | · | · | -6 | · | ·
CCC1CCCCN1CCCNC(=O)c1ccc2c(c1)c(C)c(C)n2C (stereo not drawn) | -51 | 33 | 1 | -9 | 2
O=C1c2ccccc2C(=O)N1CCSc1ccccc1 | -145 | -110 | 50* | -50 | ·
O=C(Cn1ccsc1=NC(=O)C(F)(F)F)c1ccccc1 | -37 | -22 | 49* | -88 | 4
Cc1ccc(S(=O)(=O)Nc2cccc3c2O[C@H](CN(C)S(=O)(=O)c2ccc(C)cc2)[C@@H](C)CN([C@H](C)CO)C3=O)cc1 | · | · | -1 | · | ·
COc1ccc(C(=O)n2nc(C)cc2Nc2ccccc2)cc1 | -58 | 8 | 55* | -12 | 4
COc1cc(CN2CCN(CC#Cc3ccccc3)CC2CCO)cc(OC)c1 (stereo not drawn) | 0 | 57* | 7 | -2 | -3
COCC(=O)Nc1ccc2c(c1)C(=O)N(C)C[C@@H](OC)[C@@H](C)CN(Cc1ccccc1)[C@H](C)CO2 | · | · | -3 | · | ·
COc1ccccc1OCCSc1nc2ccccc2c(=O)[nH]1 | -67 | 0 | 64* | -14 | 1
Cc1cc(C)c2nc(N3CCCC(C(=O)NCCN4CCOCC4)C3)sc2c1 (stereo not drawn) | -116 | -22 | 68* | -16 | 1
O=C(N/N=C/c1ccc([N+](=O)[O-])o1)c1cc(-c2ccncc2)nc2ccccc12 | 3 | 30 | -10 | -5 | 1
O=C(C[C@@H]1C=C[C@H](NS(=O)(=O)c2ccc(F)cc2)[C@@H](CO)O1)NC1CCCCC1 | · | · | 6 | · | ·
CN1c2ccc(Br)cc2[C@@H]2[C@@H](CCN2C(=O)C2CCOCC2)[C@@H]1CO | · | · | -1 | · | ·
CO[C@@H]1CN(C)C(=O)c2cc(NC(C)=O)ccc2OC[C@H](C)N(Cc2cncnc2)C[C@@H]1C | · | · | 1 | · | ·
Cc1ccc(C(=O)N=c2sccn2C)cc1S(=O)(=O)N1CCOCC1 | -26 | -58 | 63* | -52 | 3
CC(C)NC(=O)N[C@@H]1CC[C@@H](CC(=O)N2CCCCC2)O[C@H]1CO | · | · | 1 | · | ·
COc1ccc(NC(=O)N(C)C[C@@H]2Oc3ccc(NC(=O)CCCN(C)C)cc3C(=O)N([C@H](C)CO)C[C@H]2C)cc1 | · | · | -5 | · | ·
SMILES | 697 NFkB inh | Gli-Sufu antag | esBAF inh | Jurkat NFkB inh | SMARCA2 activ
COC(=O)c1ccc(OCCOc2ccccc2C)cc1 | -5 | 19 | 19 | 2 | 0
CO[C@H]1CC[C@H]2CCOc3ccc(C#N)cc3C(=O)N(C)C[C@H](C)C(=O)N(C)C[C@H]1O2 | · | · | 3 | · | ·
Cc1cccnc1NC(=S)Nc1ccc(Br)cc1Cl | -80 | -112 | 55* | -126 | 4
COc1ccccc1S(=O)(=O)N[C@@H]1C=C[C@H](CC(=O)NCc2cc(F)cc(F)c2)O[C@H]1CO | · | · | -2 | · | ·
COc1ccc(-c2csc(Nc3ccc(C)cn3)n2)cc1OC | -8 | -28 | 61* | -15 | 2
CNC[C@@H]1OCCCC[C@H](C)Oc2ccc(N(C)C)cc2C(=O)N([C@H](C)CO)C[C@@H]1C | · | · | -2 | · | ·
C[C@@H]1CN([C@@H](C)CO)C(=O)c2cc(NC(=O)c3ccncc3)ccc2O[C@H]1CN(C)C | · | · | -4 | · | ·
N#CC1=C(N)Oc2cc(N)ccc2C1c1cccnc1 (stereo not drawn) | -7 | -2 | · | 14 | 0
O=C(Nc1cccc(Cl)c1)Nc1cccc(Cl)c1 | -29 | -4 | 5 | -13 | 0
C[C@H]1CN([C@@H](C)CO)C(=O)c2cccc(NC(=O)c3ccncc3)c2O[C@@H]1CN(C)C(=O)NC1CCCCC1 | · | · | 5 | · | ·
CS(=O)(=O)N1N=C(c2ccc(Br)cc2)CC1c1cccs1 (stereo not drawn) | -42 | -54 | 77* | -49 | 2
O=C(Nc1ccc(Br)cc1)c1ccco1 | -76 | -72 | 71* | -87 | 4
CC(=O)Nc1nnc(SCc2ccc(F)cc2)s1 | -25 | -30 | 46* | -4 | 2
Cc1cccn2c(=O)c3cc(C(=O)N4CCCCC4)sc3nc12 | -24 | 2 | 47* | -19 | -1
Cc1nc(N2CCN(C(=O)c3ccco3)CC2)nc2c1C(=O)CCC2 | -59 | -12 | 41* | -72 | 0
O=c1c(-c2ccccc2)nc(-c2ccccc2)cn1O | 1 | 20 | 54* | -8 | -1
CN(C)CCNC(=O)c1cccc(-c2cnc3c(NC=O)cc(-c4ccc(F)cc4)cn23)c1 | · | · | 4 | · | 5
Cc1ccc(S(=O)(=O)Nc2ccc3c(c2)C(=O)N([C@H](C)CO)C[C@H](C)[C@H](CN(C)S(=O)(=O)c2cn(C)cn2)O3)cc1 | · | · | 1 | · | ·
Cc1noc(C)c1S(=O)(=O)N(C)C[C@@H]1Oc2ccc(NS(C)(=O)=O)cc2C(=O)N([C@H](C)CO)C[C@@H]1C | · | · | 2 | · | ·
Cc1ccc2nc(-c3ccc(NC(=O)C(C)N4C(=O)c5ccccc5C4=O)cc3)sc2c1 (stereo not drawn) | -105 | -91 | · | -88 | 8
CO[C@@H]1CN(C)C(=O)c2ccc(NC(=O)c3ccccc3)cc2OC[C@@H](C)NC[C@H]1C | · | · | 2 | · | ·
Cc1cc2c(cc1C)C(c1ccccc1F)CC(=O)N2 (stereo not drawn) | -12 | -2 | 2 | 15 | -2
c1ccc(CCNc2ncnc3c2cnn3-c2ccccc2)cc1 | -121 | -99 | 72* | -119 | 7
O=C(COC(=O)C1CC1)c1c[nH]c2ccccc12 | -7 | -12 | 48* | -48 | 6
C[C@@H]1CCCCO[C@H](CN(C)Cc2ccc3c(c2)OCO3)[C@@H](C)CN([C@@H](C)CO)C(=O)c2cc(NS(C)(=O)=O)ccc2O1 | · | · | -23 | · | ·
Cc1csc(NC(=O)Cc2ccc(F)cc2)n1 | -19 | -2 | 64* | -34 | 2
Oc1[nH]c2ccccc2c1N=Nc1ccccc1 | -107 | -32 | 52* | -87 | 5
